About 2,000 (36%) of roughly 5,500 compounds were called active. About 18% were inconclusive and are not listed. This is one part of the list. Values without a mark were called inactive. No stated cut-off is given here; in the data, active means normalized growth mostly below about 0.91 (no sharp cut-off); inconclusive means no clear call, values can overlap the other calls; inactive means mostly above about 0.92.
Experiment: chemical genetic growth profiling, strain panel (AID 1159580);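 further: tested at 20 µM; growth read once vehicle control cultures reached saturation at 30 °C; 1 = growth at the plate median or of vehicle wells; lower values mean less growth of the strain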
Settings: S. cerevisiae deletion strains, growth OD

SMILES: O=C(Nc1ccccc1)c1cc([N+](=O)[O-])ccc1Cl
- normalized growth (locus YAL040C, strain CLN3, hits give low values): 1.07
- normalized growth (locus YCL061C, strain MRC1 (second series), hits give low values): 0.989
- normalized growth (locus YDR363W, strain ESC2, hits give low values): 0.967
- normalized growth (locus YER002W, strain NOP16, hits give low values): 0.972
- normalized growth (locus YGR078C, strain PAC10, hits give low values): 0.974
- normalized growth (locus YGR229C, strain SMI1, hits give low values): 0.996
- normalized growth (locus YNL175C, strain NOP13, hits give low values): 0.996
- normalized growth (locus YNL197C, strain WHI3, hits give low values): 0.969
- normalized growth (locus YNL224C, strain SQS1, hits give low values): 0.976
- normalized growth (locus YNL322C, strain KRE1, hits give low values): 0.999
- normalized growth (locus YOR083W, strain WHI5 (second series), hits give low values): 0.958
- normalized growth (locus YPL241C, strain CIN2, hits give low values): 1

SMILES: O=C(Nc1ccccc1)Nc1ccc(Cl)cc1[N+](=O)[O-]
- normalized growth (locus YAR019C, strain CDC15, hits give low values): 0.977
- normalized growth (locus YBL105C, strain PKC1, hits give low values): 0.973
- normalized growth (locus YBR135W, strain CKS1, hits give low values): 0.976
- normalized growth (locus YBR136W, strain MEC1, hits give low values): 0.977
- normalized growth (locus YBR160W, strain CDC28, hits give low values): 0.964
- normalized growth (locus YDL017W, strain CDC7, hits give low values): 0.975
- normalized growth (locus YDL028C, strain MPS1, hits give low values): 0.974
- normalized growth (locus YDL101C, strain DUN1, hits give low values): 0.987
- normalized growth (locus YDL108W, strain KIN28, hits give low values): 0.988
- normalized growth (locus YDL132W, strain cdc53, hits give low values): 0.962
- normalized growth (locus YDL214C, strain PRR2, hits give low values): 0.917
- normalized growth (locus YDR052C, strain DBF4, hits give low values): 0.968
- normalized growth (locus YDR054C, strain cdc34, hits give low values): 0.97
- normalized growth (locus YDR226W, strain ADK1, hits give low values): 0.968
- normalized growth (locus YDR477W, strain SNF1, hits give low values): 0.947
- normalized growth (locus YER123W, strain YCK3, hits give low values): 0.92
- normalized growth (locus YER133W, strain GLC7, hits give low values): 0.959
- normalized growth (locus YFL009W, strain cdc4, hits give low values): 0.961
- normalized growth (locus YFL029C, strain CAK1, hits give low values): 0.977
- normalized growth (locus YFR003C, strain YPI1, hits give low values): 0.989
- normalized growth (locus YFR019W, strain FAB1, hits give low values): 0.933
- normalized growth (locus YFR028C, strain CDC14, hits give low values): 0.974
- normalized growth (locus YGR040W, strain KSS1, hits give low values): 0.938
- normalized growth (locus YGR052W, strain FMP48, hits give low values): 1.01
- normalized growth (locus YGR092W, strain DBF2, hits give low values): 0.932
- normalized growth (locus YHR030C, strain SLT2, hits give low values): 0.721 (active)
- normalized growth (locus YHR079C, strain IRE1, hits give low values): 0.872
- normalized growth (locus YHR082C, strain KSP1, hits give low values): 0.926
- normalized growth (locus YHR205W, strain SCH9, hits give low values): 0.874
- normalized growth (locus YIL147C, strain SLN1, hits give low values): 0.972
- normalized growth (locus YJL095W, strain BCK1, hits give low values): 0.847
- normalized growth (locus YJL128C, strain PBS2, hits give low values): 0.958
- normalized growth (locus YJL157C, strain FAR1, hits give low values): 0.946
- normalized growth (locus YJR016C, strain ILV3, hits give low values): 0.972
- normalized growth (locus YJR066W, strain TOR1 (second series), hits give low values): 0.928
- normalized growth (locus YJR066W, strain TOR1, hits give low values): 0.903
- normalized growth (locus YKL048C, strain ELM1, hits give low values): 0.925
- normalized growth (locus YKL067W, strain YNK1, hits give low values): 0.93
- normalized growth (locus YKL101W, strain HSL1, hits give low values): 0.921
- normalized growth (locus YKL193C, strain SDS22, hits give low values): 0.968
- normalized growth (locus YKL203C, strain TOR2, hits give low values): 0.976
- normalized growth (locus YLR113W, strain HOG1, hits give low values): 0.888
- normalized growth (locus YLR133W, strain CKI1, hits give low values): 0.92
- normalized growth (locus YLR403W, strain SFP1, hits give low values): 0.944
- normalized growth (locus YML070W, strain DAK1, hits give low values): 0.909
- normalized growth (locus YMR001C, strain CDC5, hits give low values): 0.977
- normalized growth (locus YMR205C, strain PFK2 (second series), hits give low values): 0.941
- normalized growth (locus YMR277W, strain FCP1, hits give low values): 0.974
- normalized growth (locus YNL006W, strain LST8, hits give low values): 0.976
- normalized growth (locus YNL020C, strain ARK1, hits give low values): 0.909
- normalized growth (locus YNL161W, strain CBK1, hits give low values): 0.976
- normalized growth (locus YNL183C, strain NPR1, hits give low values): 0.906
- normalized growth (locus YNL207W, strain RIO2, hits give low values): 0.96
- normalized growth (locus YNL222W, strain SSU72, hits give low values): 0.985
- normalized growth (locus YNL307C, strain MCK1 (second series), hits give low values): 0.916
- normalized growth (locus YOL078W, strain AVO1, hits give low values): 0.97
- normalized growth (locus YOL136C, strain PFK27, hits give low values): 0.892
- normalized growth (locus YOR061W, strain CKA2, hits give low values): 0.956
- normalized growth (locus YOR119C, strain RIO1, hits give low values): 1.01
- normalized growth (locus YOR231W, strain MKK1, hits give low values): 0.835
- normalized growth (locus YOR329C, strain SCD5, hits give low values): 0.978
- normalized growth (locus YPL031C, strain PHO85, hits give low values): 0.948
- normalized growth (locus YPL153C, strain RAD53, hits give low values): 0.942
- normalized growth (locus YPL204W, strain HRR25, hits give low values): 0.925
- normalized growth (locus YPL209C, strain IPL1, hits give low values): 0.975
- normalized growth (locus YPL256C, strain CLN2, hits give low values): 0.809 (active)
- normalized growth (locus YPR025C, strain CCL1, hits give low values): 0.979
- normalized growth (locus YPR106W, strain ISR1, hits give low values): 0.975
- normalized growth (locus YPR111W, strain DBF20, hits give low values): 0.963
- normalized growth (strain NNK1, hits give low values): 0.952
- normalized growth (strain TSCII, hits give low values): 0.965

Source: PubChem BioAssay AID1159580 (chemical genetic matrix, 2015)
